Data on seven molecules can be found in PubChem BioAssay (EPA / NIEHS).

Activity calls are given as the source filed them. The calls were made as follows: active = hit-call score of the fitted dose curve at least 0.9, where 1 is the maximum; inactive = score below 0.9.

The nature of assay [1]: ATG_CRE_CIS: Attagene CIS-FACTORIAL HepG2 Assay for human cAMP Responsive Element (CRE) binding protein 3 (AID 2282926). Particulars: HepG2 CRE cis-reporter, Attagene multiplexed mRNA; actives raise or lower the signal. A digest of the protocol: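 Endogenous transcription factor activity read via CRE-regulated reporter transcripts in transfected HepG2 cells. After 24 h exposure, RNA was reverse-transcribed, amplified, fluorescently labelled and sized by capillary electrophoresis; gain or loss fitted against DMSO.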

Assay [2] addresses CCAAT/enhancer-binding protein beta (Homo sapiens) (UniProt P17676). Put plainly: ATG_C_EBP_CIS: Attagene CIS-FACTORIAL HepG2 Assay for human CCAAT/Enhancer Binding Protein (C/EBP) beta (AID 2282927). Particulars: HepG2 Attagene cis-factorial transcription factor reporter; actives raise or lower the signal. A digest of the protocol:
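Endogenous transcription factor activity in human liver HepG2 cells is inferred from induction of a CEBPB-linked reporter mRNA. Exposure lasts 24 h; activity is fitted in both directions relative to DMSO.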

Assay [3] in a line: ATG_CMV_CIS: Attagene CIS-FACTORIAL HepG2 Assay for human CMV (Internal Marker) (AID 2282928).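 Also: endpoint acts as a background internal control marker rather than a target.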 The note with it: HepG2 CMV promoter reporter, transcription factor profiling; actives raise or lower the signal. The method in brief: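 Readout: fluorescent reporter cDNA fragments separated by capillary electrophoresis after RT-PCR and HpaI cut. Cells: HepG2 carrying transfected cis-promoter reporter constructs, dosed 24 h. Endpoint serves as background internal-marker control, fit bidirectionally versus DMSO.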

A short description of assay [4]: ATG_AP_1_CIS: Attagene CIS-FACTORIAL HepG2 Assay for human Activator Protein 1 (AP-1) (AID 2282931). The note with it: HepG2 Attagene cis-factorial AP-1 reporter mRNA; actives raise or lower the signal. A digest of the protocol: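 Reporter transcripts were measured 24 h after dosing by RT-PCR and capillary electrophoresis of fluorescent fragments. Cells: HepG2 carrying transfected cis-regulated reporter constructs reading endogenous factor activity. Gain or loss fitted against DMSO.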

Assay [5] can be described thus: ATG_AP_2_CIS: Attagene CIS-FACTORIAL HepG2 Assay for human Activator Protein 2 (AP-2) (AID 2282932). The note with it: HepG2 AP-2 cis-reporter, Attagene transcription factor profiling; actives raise or lower the signal. A digest of the protocol: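 Transiently transfected HepG2 cells are exposed to chemical for 24 h. Reporter transcripts are then measured as fluorescence following RT-PCR and capillary separation, and gain- or loss-of-signal is fitted relative to DMSO.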

Assay [6] in a line: ATG_BRE_CIS: Attagene CIS-FACTORIAL HepG2 Assay for human Bone Morphogenetic Protein (BMP) Response Element (BRE) (AID 2282933). The note with it: HepG2 BMP response element reporter, Attagene transcription factor profiling; actives raise or lower the signal. A digest of the protocol:
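Endogenous transcription factor activity read in transiently transfected HepG2 cells after 24 h chemical exposure. Bidirectional curve fitting against DMSO; readout is reporter transcript level by RT-PCR with capillary electrophoresis of labelled products.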

In assay [7] the target is Transcription factor E2F1 (Homo sapiens) (UniProt Q01094). Put plainly: ATG_E2F_CIS: Attagene CIS-FACTORIAL HepG2 Assay for human E2F Transcription Factor 1 (AID 2282935). Particulars: HepG2 Attagene cis-reporter, E2F reporter RNA transcripts; actives raise or lower the signal. A digest of the protocol:
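Fluorescent RT-PCR products, digested with HpaI for 2 h at 37 C, are separated by capillary electrophoresis. Source RNA comes from transfected HepG2 cultures treated for 24 h.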

Assay [8] is described as follows: ATG_E_Box_CIS: Attagene CIS-FACTORIAL HepG2 Assay for human Enhancer Box (E-box) (AID 2282936). Particulars: HepG2 E-box cis-reporter transcription, actives raise or lower the signal. A digest of the protocol:
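Fluorescent reporter fragments separated by capillary electrophoresis gave the signal; mRNA came from HepG2 cells transfected with cis-element reporters and treated 24 h. Curves fitted bidirectionally relative to DMSO controls.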

Assay [9] is described as follows: ATG_M_61_CIS: Attagene CIS-FACTORIAL HepG2 Assay for M61 Transcription Factor (Internal Marker) (AID 2282937). Particulars: HepG2 Attagene CIS-FACTORIAL M61 internal marker reporter; actives raise or lower the signal. The method in brief:
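Readout: fluorescent reporter mRNA fragments resolved by capillary electrophoresis after RT-PCR. Transiently transfected human HepG2 cells carried MRTU constructs reporting endogenous TF activity; 24 h chemical exposure; gain or loss of signal fitted relative to DMSO.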

Assay [10] can be described thus: ATG_EGR_CIS: Attagene CIS-FACTORIAL HepG2 Assay for human Early Growth Response 1 (EGR1) (AID 2282938). Particulars: HepG2 Attagene CIS-FACTORIAL EGR reporter mRNA; actives raise or lower the signal. A digest of the protocol: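 Read-out: fluorescent reporter-mRNA fragments resolved by capillary electrophoresis after RT-PCR, 24 h post-dose in transiently transfected HepG2. Endogenous transcription-factor activity reported via cis-element-regulated reporter units; gain or loss fitted relative to DMSO.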

Assay [11] is described as follows: ATG_M_19_CIS: Attagene CIS-FACTORIAL HepG2 Assay for M19 Transcription Factor (Internal Marker) (AID 2282939). The note with it: HepG2 Attagene CIS-FACTORIAL M19 internal marker reporter; actives raise or lower the signal. A digest of the protocol:
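Internal marker readout, fitted in both directions against DMSO, from HepG2 cells carrying transfected cis-element reporter constructs; RT-PCR and capillary electrophoresis of reporter mRNA after 24 h exposure.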

Assay [12] is described as follows: ATG_GATA_CIS: Attagene CIS-FACTORIAL HepG2 Assay for human GATA Binding Protein (AID 2282944). The note with it: HepG2 GATA cis-element reporter, Attagene multiplex mRNA; actives raise or lower the signal. The method in brief: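 Reporter transcripts from a GATA cis-regulated unit, among multiplexed reporters in transfected HepG2 cells, were measured by RT-PCR with capillary electrophoresis after 24 h dosing. Induction or loss scored relative to DMSO.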

Assay [13] can be described thus: ATG_GLI_CIS: Attagene CIS-FACTORIAL HepG2 Assay for human Zinc Finger Protein GLI1 (AID 2282945). The note with it: HepG2, Attagene cis-factorial reporter mRNA, GLI element; actives raise or lower the signal. A digest of the protocol: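 Bidirectional curve fits relative to DMSO, using reporter mRNA levels from RT-PCR plus capillary electrophoresis. Cells were HepG2 transiently carrying cis-regulated reporter constructs, harvested 24 h after dosing.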

Assay [14] is described as follows: ATG_ISRE_CIS: Attagene CIS-FACTORIAL HepG2 Assay for human Interferon Regulatory Factor 1 (IRF1) binding to an Interferon-Stimulated Response Element (ISRE) (AID 2282948). Particulars: HepG2 ISRE cis-reporter (Attagene), mRNA transcription readout; actives raise or lower the signal. A digest of the protocol: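 Read-out: fluorescent RT-PCR products resolved by capillary electrophoresis, reporting endogenous transcription factor activity via ISRE-driven reporter mRNA in transfected HepG2 cells dosed for 24 h; gain or loss fitted relative to DMSO.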

A short description of assay [15]: ATG_M_32_CIS: Attagene CIS-FACTORIAL HepG2 Assay for M32 Transcription Factor (Internal Marker) (AID 2282949).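 Also: background control marker of the multiplexed CIS panel rather than a real target.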 The note with it: HepG2 Attagene cis-factorial M32 reporter, mRNA; actives raise or lower the signal. The method in brief: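 Transient MRTU transfection of HepG2; 24 h compound treatment; TriZol RNA, oligo(dT) RT, reporter PCR, 6-FAM primer extension, HpaI cut, CE. Gain/loss of signal vs DMSO.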

Assay [16] can be described thus: ATG_MRE_CIS: Attagene CIS-FACTORIAL HepG2 Assay for human Metal Responsive Element (MRE) (AID 2282954). The note with it: HepG2 MRE cis-reporter transcription, Attagene multiplex; actives raise or lower the signal. The method in brief:
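Multiplexed cis-reporter assay in human HepG2 liver cells, 24 h incubation with test chemical. Reporter transcripts measured by RT-PCR and capillary electrophoresis; values from bidirectional curve fitting versus DMSO.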

Assay [17] has as its target Paired box protein Pax-6 (Homo sapiens) (UniProt P26367). Put plainly: ATG_Pax6_CIS: Attagene CIS-FACTORIAL HepG2 Assay for human Paired Box 6 (PAX6) (AID 2282956). Particulars: HepG2 CIS-FACTORIAL PAX6 reporter transcription, RNA readout; actives raise or lower the signal. A digest of the protocol:
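Readout: reporter transcript fluorescence after RT-PCR and capillary electrophoresis. Cells: HepG2, transiently transfected with cis-regulated MRTUs. Exposure 24 h. Gain or loss of signal fitted bidirectionally relative to DMSO.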

Assay [18] in a line: ATG_PXRE_CIS: Attagene CIS-FACTORIAL HepG2 Assay for human Pregnane X Receptor Element (PXRE) (AID 2282957). Particulars: HepG2 Attagene CIS-FACTORIAL PXRE reporter, mRNA; actives raise or lower the signal. The method in brief: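 Reporter transcripts under endogenous PXR-responsive cis-regulation quantified from total RNA of transfected HepG2 cells 24 h post-dosing, via RT-PCR with fluorescent primer extension and capillary electrophoresis. Gain or loss of signal fitted against DMSO baseline.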

The target of assay [19] is Transcription factor Sp1 (Homo sapiens) (UniProt P08047). Put plainly: ATG_Sp1_CIS: Attagene CIS-FACTORIAL HepG2 Assay for human Specificity Protein 1 (Sp1) (AID 2282961). Particulars: HepG2 Sp1 cis-reporter transcription, actives raise or lower the signal. A digest of the protocol:
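Read-out: fluorescence of 6-FAM-labeled, HpaI-digested RT-PCR products separated by capillary electrophoresis. HepG2 cells carried transfected cis-element reporter units and were exposed to chemicals for 24 h; gain or loss of signal fitted relative to DMSO.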

In assay [20] the target is Signal transducer and activator of transcription 3 (Homo sapiens) (UniProt P40763). As to the kind of experiment: ATG_STAT3_CIS: Attagene CIS-FACTORIAL HepG2 Assay for human Signal Transducer and Activator of Transcription 3 (STAT3) (AID 2282963). Particulars: HepG2, Attagene cis-factorial STAT3 reporter transcription; actives raise or lower the signal. The method in brief: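 Cis-factorial format: endogenous transcription factors in HepG2 drive transfected reporter units. After 24 h treatment, reporter RNA was reverse-transcribed, amplified, FAM-labelled and HpaI-digested before CE analysis; activity scored in both directions against DMSO.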
Chain of Signal transducer and activator of transcription 3 (Homo sapiens) (P40763 whole entry, looked up): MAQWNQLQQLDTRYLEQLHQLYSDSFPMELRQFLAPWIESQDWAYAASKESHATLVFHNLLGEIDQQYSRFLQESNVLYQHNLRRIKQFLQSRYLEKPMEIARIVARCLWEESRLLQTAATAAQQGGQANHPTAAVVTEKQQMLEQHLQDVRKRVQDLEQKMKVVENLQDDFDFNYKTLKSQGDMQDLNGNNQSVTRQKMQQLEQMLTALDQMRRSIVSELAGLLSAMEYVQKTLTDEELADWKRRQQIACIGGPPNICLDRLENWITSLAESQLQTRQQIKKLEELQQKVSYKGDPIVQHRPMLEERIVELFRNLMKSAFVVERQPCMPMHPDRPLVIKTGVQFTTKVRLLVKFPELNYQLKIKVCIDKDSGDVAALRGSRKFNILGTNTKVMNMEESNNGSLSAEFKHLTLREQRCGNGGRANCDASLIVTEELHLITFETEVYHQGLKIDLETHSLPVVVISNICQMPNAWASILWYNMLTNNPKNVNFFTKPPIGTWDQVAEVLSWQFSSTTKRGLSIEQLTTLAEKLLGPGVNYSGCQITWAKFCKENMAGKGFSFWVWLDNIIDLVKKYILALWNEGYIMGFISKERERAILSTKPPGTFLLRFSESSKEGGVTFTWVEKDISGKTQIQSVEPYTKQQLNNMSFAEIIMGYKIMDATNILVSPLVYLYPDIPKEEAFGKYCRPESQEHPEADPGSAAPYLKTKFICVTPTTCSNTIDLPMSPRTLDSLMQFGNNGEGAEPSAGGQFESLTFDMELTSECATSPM

Chain of Transcription factor E2F1 (Homo sapiens) (Q01094 whole entry, looked up): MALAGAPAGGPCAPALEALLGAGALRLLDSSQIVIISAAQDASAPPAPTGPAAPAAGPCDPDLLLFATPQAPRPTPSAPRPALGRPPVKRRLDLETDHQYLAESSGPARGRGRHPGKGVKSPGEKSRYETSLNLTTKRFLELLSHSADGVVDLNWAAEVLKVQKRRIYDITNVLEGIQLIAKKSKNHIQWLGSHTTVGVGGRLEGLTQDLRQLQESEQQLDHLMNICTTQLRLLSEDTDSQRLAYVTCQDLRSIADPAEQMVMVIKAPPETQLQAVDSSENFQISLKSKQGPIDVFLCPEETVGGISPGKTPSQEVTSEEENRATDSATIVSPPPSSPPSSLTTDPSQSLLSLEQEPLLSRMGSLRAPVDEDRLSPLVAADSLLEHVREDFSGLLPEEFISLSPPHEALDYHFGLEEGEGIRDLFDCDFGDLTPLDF
Chain of Paired box protein Pax-6 (Homo sapiens) (P26367 whole entry, looked up): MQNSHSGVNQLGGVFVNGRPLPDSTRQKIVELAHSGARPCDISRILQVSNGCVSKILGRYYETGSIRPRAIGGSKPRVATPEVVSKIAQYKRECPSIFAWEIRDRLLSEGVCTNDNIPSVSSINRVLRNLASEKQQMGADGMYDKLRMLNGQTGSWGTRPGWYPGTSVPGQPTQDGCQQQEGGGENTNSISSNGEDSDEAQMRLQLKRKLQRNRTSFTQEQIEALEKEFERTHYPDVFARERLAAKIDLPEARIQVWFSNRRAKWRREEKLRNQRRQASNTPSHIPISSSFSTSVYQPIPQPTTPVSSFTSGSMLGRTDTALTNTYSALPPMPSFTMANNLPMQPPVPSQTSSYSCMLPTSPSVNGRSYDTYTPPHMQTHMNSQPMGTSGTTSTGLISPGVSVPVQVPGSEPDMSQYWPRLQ
Chain of Transcription factor Sp1 (Homo sapiens) (P08047 whole entry, looked up): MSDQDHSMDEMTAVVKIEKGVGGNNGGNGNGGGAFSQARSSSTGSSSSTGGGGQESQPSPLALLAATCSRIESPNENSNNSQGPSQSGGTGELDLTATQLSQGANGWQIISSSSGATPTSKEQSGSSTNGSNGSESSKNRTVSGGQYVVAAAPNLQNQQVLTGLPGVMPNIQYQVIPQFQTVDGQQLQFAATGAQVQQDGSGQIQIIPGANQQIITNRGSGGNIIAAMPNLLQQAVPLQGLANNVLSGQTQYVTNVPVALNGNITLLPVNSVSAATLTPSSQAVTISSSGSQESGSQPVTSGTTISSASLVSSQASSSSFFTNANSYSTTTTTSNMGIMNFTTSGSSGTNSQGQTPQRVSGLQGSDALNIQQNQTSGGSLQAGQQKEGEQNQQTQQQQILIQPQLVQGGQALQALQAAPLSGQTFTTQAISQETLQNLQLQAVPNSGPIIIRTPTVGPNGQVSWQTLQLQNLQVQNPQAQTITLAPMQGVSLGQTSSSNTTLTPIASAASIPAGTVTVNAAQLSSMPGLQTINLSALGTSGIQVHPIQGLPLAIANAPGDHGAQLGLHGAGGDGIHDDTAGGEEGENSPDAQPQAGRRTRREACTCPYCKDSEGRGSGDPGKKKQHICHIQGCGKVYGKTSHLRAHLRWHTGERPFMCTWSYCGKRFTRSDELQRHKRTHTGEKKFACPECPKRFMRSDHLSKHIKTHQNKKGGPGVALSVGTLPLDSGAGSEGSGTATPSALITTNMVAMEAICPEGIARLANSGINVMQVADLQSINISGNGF
Chain of CCAAT/enhancer-binding protein beta (Homo sapiens) (P17676 whole entry, looked up): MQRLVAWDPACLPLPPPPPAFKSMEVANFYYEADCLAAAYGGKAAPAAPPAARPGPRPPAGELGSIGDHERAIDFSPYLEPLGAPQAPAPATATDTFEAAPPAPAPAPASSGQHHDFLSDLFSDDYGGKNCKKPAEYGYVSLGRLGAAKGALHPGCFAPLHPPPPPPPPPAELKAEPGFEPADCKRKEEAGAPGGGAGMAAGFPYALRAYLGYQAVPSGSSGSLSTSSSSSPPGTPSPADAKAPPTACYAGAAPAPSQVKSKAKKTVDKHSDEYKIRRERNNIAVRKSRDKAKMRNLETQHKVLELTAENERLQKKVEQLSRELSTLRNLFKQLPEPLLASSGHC

In the case of `CN(C)c1ccc(C(c2ccccc2)c2ccc(N(C)C)cc2)cc1`, the result in assay [1], in assay [2], in assay [3], in [5], in [7] and in assay [8] was inactive. Further, the molecule was called inactive in assay [9], in assay [10], in assay [11], in [12], in assay [13] and in [14]. In addition, the molecule was called inactive in assay [15], in [16], in [17], in [19] and in assay [20]. The results for the AC50 in assay [4], in [6] and in [18] were 100 µM (active), 100 µM (active) and 3.06 µM (active), respectively.
For `CCCCn1cc[n+](C)c1`, the call in [1], in [2], in [3], in assay [4], in assay [5] and in assay [6] was inactive. Further, the molecule was classed as inactive in assay [7], in assay [8], in assay [9], in [10], in assay [11] and in [12]. The molecule was called inactive in assay [13], in [14], in assay [15], in [16], in assay [17] and in [18]. For the same molecule, the call in assay [19] and in assay [20] was inactive.
For the molecule `CCCCCCC1CCC(=O)O1` (stereo not given), the outcome in assay [1], in [2], in assay [3], in [4], in assay [5] and in assay [6] was inactive. Also, the call in [7], in [8], in assay [9], in assay [10], in assay [11] and in assay [12] was inactive. The result in [13], in assay [14], in assay [15], in assay [16], in assay [17] and in assay [18] was inactive. The molecule was classed as inactive in assay [19] and in assay [20].
As for `COC(=O)c1ccccc1`, the molecule was called inactive in assay [1], in assay [2], in [3], in assay [4], in assay [5] and in assay [6]. The result in assay [7], in [8], in assay [9], in assay [10], in assay [11] and in [12] was inactive. Moreover, the call in [13], in assay [14], in assay [15], in assay [16], in [17] and in assay [18] was inactive. Also, the outcome in assay [19] and in [20] was inactive.
For the molecule `Nc1nnc(-c2ccc([N+](=O)[O-])o2)o1`, the outcome in [1], in assay [2], in [3], in assay [5], in assay [6] and in assay [7] was inactive. For the same molecule, the outcome in [8], in [9], in [10], in assay [11], in assay [12] and in assay [13] was inactive. Besides, the molecule was called inactive in assay [14], in [15], in assay [16], in assay [17], in [18] and in assay [19]. The molecule was classed as inactive in assay [20]. The AC50 in [4] was 33.4 µM (active).
For `CN1CCCC1`, the outcome in [1], in assay [2], in [3], in [4], in [5] and in [6] was inactive. Moreover, the molecule was classed as inactive in assay [7], in assay [8], in assay [9], in assay [10], in [11] and in [12]. Further, the call in assay [13], in assay [14], in assay [15], in assay [16], in assay [17] and in [18] was inactive. Also, the outcome in assay [19] and in assay [20] was inactive.
For the molecule `O=C(O)c1cc(Cl)cc(Cl)c1O`, the molecule was called inactive in assay [1], in assay [2], in assay [3], in assay [4], in assay [5] and in [6]. For the same molecule, the molecule was classed as inactive in [7], in assay [8], in assay [9], in assay [10], in assay [11] and in assay [12]. The result in assay [13], in [14], in assay [15], in [16], in assay [17] and in assay [19] was inactive. Further, the outcome in assay [20] was inactive. The AC50 in assay [18] was 68.7 µM (active).
